Screening results as filed in PubChem BioAssay.
A selection: hits, their analogues and other compounds. The true share with any hit is near 27%.
PTK2B oligo ant = blocks oligomerization of human Pyk2 in cells; z-score (the deposit names both 25 µM and 10 µM); 99,000 tested, 0.83% active; Q14289; Q293 cells, Pyk2 FERM NanoBiT luminescence; hits give low values;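 active = Z-score of -3 or lower, scaled per plate to the spread of control and sample wells; inactive = z-score above -3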;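 also: negative z-score means lost luminescence so less FERM oligomerization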
CYP2C9 activ = CYP2C9 (human) activation; 96,000 tested, 1.4% active; recombinant CYP2C9, luciferin-H conversion, luminescence; hits give high values; factor 1 = untreated enzyme, 0 = blocked; activation factor at 5 µM; P11712; AID 1024;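 active = activation factor of 2 or more for CYP2C9 at a 5 µM dose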;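 also: 0 = sulfaphenazole-blocked wells and 1 = vehicle-only wells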
CYP2C19 act = activators of human cytochrome P450 2C19; P33261; recombinant CYP2C19, luciferin-H EGE luminescence; hits give high values; 0 = fully inhibited enzyme, 1 = untreated enzyme; activation factor at 5 µM; 96,000 tested, under 10 active; AID 1025;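 active = activation factor of at least 2 at 5 µM in the primary screen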;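 also: 0 = wells with 2.5 mM tranylcypromine and 1 = vehicle-only wells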
CYP2C19 inhib = human CYP2C19 inhibition; CYP2C19 Supersomes, luciferin-H EGE luminescence, 30 min; inhibition, % at 5 µM; 96,000 tested, 21% active;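 active = CYP2C19 inhibition above a set limit at 5 µM in the primary screen, cut at about 50% in these data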;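 also: plate controls were negative control wells for no effect and 2.5 mM tranylcypromine positive control for full effect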
Cav32 inh = inhibitors of human Cav3.2 T-type calcium channel. O95180. Cav3.2-expressing cells, Fluo-4 calcium fluorescence FDSS; hits give low values. B-score at 10 µM. 100,000 tested, 4% active. AID 449739;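 active = single-dose well whose peak fluorescence ratio is a statistical outlier from its plate by either plate-standardised score or position-corrected B-score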
CYP2C9 inhib = human CYP2C9 inhibition | CYP2C9 Supersomes, luciferin-H conversion, luminescence | P11712 | inhibition, % at 5 µM | 96,000 tested, 20% active;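 active = blocking of liver enzyme CYP2C9 beyond about 50% at 5 µM, limit read from the data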
* = called active by the depositor; x = no result given.

SMILES	PTK2B oligo ant	CYP2C9 activ	CYP2C19 act	CYP2C19 inhib	Cav32 inh	CYP2C9 inhib
COc1ccc(NC(=O)c2cc3n(n2)C(C(F)(F)F)CC(c2ccc4c(c2)OCO4)N3)cc1OC (centres undefined)	-0.28	x	x	x	x	x
Nc1nnc(SCc2cccc(C(F)(F)F)c2)s1	-0.8	1.3	0	96*	0.52	-26
COc1c(N2CCN(C(=S)NCc3ccccc3)C(C)C2)c(F)cc2c(=O)c(C(=O)O)cn(C3CC3)c12 (centres undefined)	0.69	0.9	0.9	7	2.8*	14
O=C(COc1cccc(NC(=O)c2ccco2)c1)c1ccccc1	0.3	0.7	0.6	42	-0.58	32
COc1ccc2nc(SCC(=O)N3CCN(c4ccc(F)cc4)CC3)c(C#N)cc2c1	1.6	x	x	x	-0.93	x
O=C(NCc1ccco1)c1cc2ccc(O)cc2oc1=O	0.89	0.1	0	97*	x	93*
CC1(C)N(O)CC(c2cccs2)=[N+]1[O-]	-0.1	1.1	1	-4	-0.37	-7
O=C1c2ccccc2C(=O)N1CCCOc1ccccc1	-0.17	0.8	0.2	85*	x	20
COc1ccc(Cl)cc1NS(=O)(=O)c1ccc(OC)c(OC)c1	-0.57	x	x	x	-1	x
COC(=O)Cn1cnc2sc(C)c(S(=O)(=O)N3CCN(c4ccccc4OC)CC3)c2c1=O	1.5	0.5	0.7	27	0.4	51*
Cc1ccccc1C(=O)NC1CCN(C(=O)N(c2ccccc2)c2ccccc2)CC1	-0.31	0.4	0.9	13	-0.37	58*
CCOC(=O)C1CCCN(C(=O)c2cc3nc(-c4ccc5c(c4)OCO5)cc(C(F)(F)F)n3n2)C1 (centres undefined)	1.6	0.4	0.5	45	-2.5	56*
NC(=O)C1(N2CCCCC2)CCN(C(=O)NC2CCCCC2)CC1	-0.12	0.9	1	2	0.25	13
CCOC(=O)c1sc(NC(=O)c2cc(-c3ccc(C)cc3)nc3ccccc23)c(C#N)c1C	-1.4	0.6	0.9	15	-2.2	42
Cc1cc(C)c2oc(-c3ccc(C)c(NC(=S)NC(=O)c4cccs4)c3)nc2c1	-3.7*	0.7	0.9	8	0.035	26
CC(C)(C)C(=O)C(Cc1ccccc1)n1cncn1 (centres undefined)	0.11	0.4	0.7	31	1.9	56*
C/C(=N\N=C(/N)SC1CC(=O)N(c2ccc(Cl)cc2)C1=O)c1cccs1 (centres undefined)	0.28	1.3	0.9	14	-1.8	-29
c1ccc(C2=Nn3c(nnc3-c3cc(-c4ccccc4)n[nH]3)SC2)cc1	-3.3*	1.2	1.1	-15	-0.7	-16
O=C(O)C(Cc1ccccc1)N1C(=O)/C(=C/c2ccccc2)SC1=S (centres undefined)	0.56	x	x	x	x	x
COc1ccc2c(c1)CC/C(=C\C=C\c1ccccc1OC)C2=O	-0.36	x	x	x	-0.077	x
Cc1cc(/C=N/n2cnnc2)c(C)n1-c1ccc(OCc2ccccc2F)cc1	-0.1	0.8	0.7	29	-1.1	19
CCn1c(SCC(=O)c2ccc(NS(=O)(=O)c3ccccc3)cc2)nnc1-c1cccs1	-0.27	0.1	0.8	22	-0.54	94*
CCOC(=O)N(C)OC(=O)Nc1ccc(Cl)c(Cl)c1	-0.04	0.8	0.8	17	-1.4	18
Cc1cccc(C)c1OC1(c2ccccc2)OC(=O)c2ccccc21 (centres undefined)	-1.4	0.3	0.2	82*	-6.6*	69*
CCOC(=O)c1c(C)[nH]c(C(=O)NNC(=O)c2ccccc2)c1C	-0.37	1.1	1	4	-0.077	-9
SMILES	PTK2B oligo ant	CYP2C9 activ	CYP2C19 act	CYP2C19 inhib	Cav32 inh	CYP2C9 inhib
CC(=O)c1ccc(NC(=O)C2CCCN2S(=O)(=O)c2ccc(F)cc2)cc1 (centres undefined)	x	0.3	0.3	66*	1.8	74*
COc1ccc(CNC(=O)c2csnn2)cc1	0.46	1	0.5	52*	1.1	4
Cc1ccc(SC/C(O)=C(\C#N)c2nc3ccccc3s2)cc1	-1.9	0	0.5	54*	-4.4*	100*
O=C(CN1C(=O)CCS(=O)(=O)c2ccccc21)Nc1cccc(F)c1	0.71	1.2	1.1	-12	-0.018	-21
COc1ccc(CN(Cc2ccccn2)S(=O)(=O)c2ccc(-n3cnnn3)cc2)cc1	-0.23	x	x	x	x	x
CCOc1ccc(NC(=O)CCn2cccc2)cc1	-0.3	0.9	0.7	27	-0.069	12
CC(=O)Nc1nonc1-n1nnc(C(=O)NCc2ccccc2)c1C	0.44	0.3	0.2	83*	0.54	70*
CN(CCOc1ccc(-c2ccn(S(=O)(=O)c3cccc4ccccc34)n2)cc1)c1ccccn1	0.84	0.5	0.5	50*	-1.5	49
CN(C)S(=O)(=O)N1CCN(Cc2ccccc2)CC1	0.04	0.8	0.1	93*	0.0011	25
CCOC(=O)C1=C(N)Oc2c(oc(CO)cc2=O)C1c1c(F)cccc1Cl (centres undefined)	0.52	0.4	0.3	71*	1.7	59*
Cn1c(C(=O)N2CCCC(C(=O)NCCc3ccccc3)C2)cc2sccc21 (centres undefined)	0.06	1	0.6	41	0.14	1
CCOC(=O)N1CCN(C(=O)COc2ccc(S(=O)(=O)NC3CCCCC3)cc2C)CC1	0.54	0.6	1	-2	0.45	42
COC(=O)c1sc2ccccc2c1-n1cccc1C(=O)C(=O)Nc1ccccc1	-0.47	0	0.8	24	-4	100*
CCOC(=O)/C(N=Nc1ccc(Cl)cc1)=C(/O)c1ccc([N+](=O)[O-])cc1	0.64	1	1	-4	x	0
COc1cc(C)nc(-n2nc(C)cc2OC)n1	x	x	x	x	0.36	x
CCOc1ccc(C(=O)Nc2cc(-c3nc4ccccc4[nH]3)ccc2C)cc1[N+](=O)[O-]	-1	0.4	0.2	82*	x	65*
CN(C)C(=O)CSc1nc(SCC(=O)N(C)C)n(-c2ccccc2)n1	0.63	1	0.9	8	0.22	2
COc1ccc(N(C(=O)c2ccco2)S(=O)(=O)c2ccc(F)cc2)cc1	-0.67	x	x	x	-0.87	x
COCCCNC(=O)COc1ccc(S(=O)(=O)NCc2ccccc2)cc1Cl	0.6	x	x	x	x	x
COCCNC(=O)C(c1ccc(F)cc1)N(Cc1ccco1)C(=O)CCC(=O)Nc1nccs1 (centres undefined)	-0.1	0.6	0.5	53*	x	36
Cc1ccc(C(=O)C2CCN(CC(=O)Nc3nc(C)cs3)CC2)cc1	0.76	0.1	0.5	48	-1.3	90*
C=CCN(CC=C)C(=S)NC(=O)c1ccc(-c2ccccc2)cc1	-0.36	1.3	1	-4	-4.4*	-26
Cc1cccc(/C=N/NC(=O)C(C)Nc2cccc3ccccc23)n1 (centres undefined)	0.09	0.9	0.3	71*	0.021	8
N#Cc1c(N)nc2c(c1-c1cccc(O)c1)CCCCCC2	-2.5	0.5	0.7	31	x	54*
COc1ccccc1Oc1nc(-c2ccccc2)cc(C)c1S(C)(=O)=O	-3.5*	0.9	0.9	10	-2.1	12
O=C1CC(N(CCc2ccccc2)C(=S)Nc2cc(Cl)ccc2Cl)C(=O)N1c1c(Cl)cccc1Cl (centres undefined)	-0.39	0.5	0.9	8	-2.6*	54*
